Data published in PubChem BioAssay AID493170 (National Center for Advancing Translational Sciences (NCATS), 2011).
Records with an inconclusive call do not appear. Values without a mark were called inactive. Calls of active or inactive are those of the source. Calls follow the shape of the dose curve; as a rule, active = well fitted inhibition curve with a large enough effect; inconclusive = small, poorly fitted or top-dose-only effect, or effect the other way; inactive = flat fitted curve, though single readings scatter.

What follows are compounds tested against Ubiquitin carboxyl-terminal hydrolase 2 (Homo sapiens) (UniProt O75604) (assay: Ub-rhodamine 110 based assay for inhibitors Ubiquitin-specific Protease USP2a). Details: USP2a Ub-rhodamine110 cleavage, fluorescence; series mostly up to 38.3 µM; activity change, negative = inhibition: at the top concentration.
Sequence of Ubiquitin carboxyl-terminal hydrolase 2 (Homo sapiens) (O75604 whole entry, looked up): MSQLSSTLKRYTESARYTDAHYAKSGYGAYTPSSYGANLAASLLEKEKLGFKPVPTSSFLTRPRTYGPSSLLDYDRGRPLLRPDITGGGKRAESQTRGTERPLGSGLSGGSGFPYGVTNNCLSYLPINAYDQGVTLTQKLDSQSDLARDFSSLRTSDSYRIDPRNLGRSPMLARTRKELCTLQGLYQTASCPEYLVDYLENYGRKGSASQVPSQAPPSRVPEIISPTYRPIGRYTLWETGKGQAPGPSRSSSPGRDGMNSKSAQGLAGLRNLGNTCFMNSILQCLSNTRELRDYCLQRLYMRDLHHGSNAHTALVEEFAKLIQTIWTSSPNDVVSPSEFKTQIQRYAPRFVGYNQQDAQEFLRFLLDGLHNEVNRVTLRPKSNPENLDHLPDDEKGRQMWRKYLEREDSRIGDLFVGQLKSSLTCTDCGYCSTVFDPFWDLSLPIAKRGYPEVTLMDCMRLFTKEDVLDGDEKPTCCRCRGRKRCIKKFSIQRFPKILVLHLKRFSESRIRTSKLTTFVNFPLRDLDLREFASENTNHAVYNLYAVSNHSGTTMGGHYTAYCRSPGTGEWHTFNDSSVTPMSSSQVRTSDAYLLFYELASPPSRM
How it was run: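 Kinetic fluorescence (485/531 nm) read each minute over 7 min after adding Ub-Rhod110 (150 nM final) to USP2a (5 nM final). The enzyme had 30 min RT exposure to compounds beforehand in Tris pH 8.0 buffer with CaCl2, CHAPS and beta-ME.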
% is scaled to controls: 0 for no effect and ±100 for the full control effect; potency is read from the fitted curve at half-maximal effect.
Also: nearly all actives have a fitted effect of over 50% in size.

Compound	activity change, negative = inhibition [%]	Potency
Cc1cc(N2CCOCC2)nc(SCC(=O)c2ccc(Cl)cc2)n1	-4.72	
CC(=O)N1c2c(cc(Br)cc2S(=O)(=O)NCc2cccnc2)CC1C (stereo unspecified)	-1.19	
Cc1cc(NC(=O)c2cccc(S(=O)(=O)N(C)C)c2)n(-c2ccccn2)n1	-14.6	
CC(C)(C)OC(=O)C[C@H]1C/C=C\C[C@H](CC(=O)N(CCO)Cc2ccccc2)C(=O)NC[C@H](c2ccccc2)OC1=O	-3.48	
COC(=O)c1[nH]c2cc(OC)ccc2c1N	-7.95	
CC(C)c1ccc(CCNC(=O)c2ccc([N+](=O)[O-])cc2)cc1	-3.75	
O=C(CC1Oc2ccccc2NC1=O)NCc1ccc(Cl)cc1 (stereo unspecified)	-16.5	
O=C(O)c1cc(N2N=C(C(F)(F)F)/C(=C/C=C/c3ccco3)C2=O)ccc1Cl		7.08 µM (active)
Cc1ccc(-c2c(C#N)c(N)nc3c2CCCCC3)o1	-15.5	
CC1CCCCN1CCNC(=O)c1cnn2ccccc12 (stereo unspecified)	8.54	
O=C(NCCOC(=O)c1ccccc1C(=O)OCCNC(=O)c1cccnc1)c1cccnc1	-1.61	
Cc1c(NC(=O)C2CCCN2S(=O)(=O)c2ccc(Cl)cc2)c(=O)n(-c2ccccc2)n1C (stereo unspecified)	-5.13	
CCO[C@H]1OC(C(=O)N2CCCCCCC2)=C[C@@H](c2ccc(C(F)(F)F)cc2)[C@@H]1CCCO	-6.95	
C/C(Cn1nnc2ccccc21)=N\OC(=O)c1ccccc1C	-3.84	
COc1cccc(C(=O)NC(C)c2ccc(-c3ccccc3)cc2)c1OC (stereo unspecified)	-7.15	
O=C(O)CN1C(=O)/C(=C\c2ccccc2OCc2ccc(Cl)cc2Cl)SC1=S		10 µM (active)
COC1=CCC2([N+](=O)[O-])CN(CCO)CC1([N+](=O)[O-])C2 (stereo unspecified)	3.44	
CCN(C[C@H]1N[C@@](CC)(C(=O)OC)[C@H]2C(=O)N(Cc3ccccc3)C(=O)[C@@H]12)C(=O)Nc1ccc(C)cc1	-4.79	
COc1ccccc1-n1c(SCC(=O)Nc2ccc(C)cc2)nc(O)cc1=O	1.74	
C#CCOCCOCCOCCNc1nc(N2CCN(C(=O)CCCCCCCCCCNC(=O)[C@@H](CCC(=O)O)n3cc(CCCCCN)nn3)CC2)nc(N2CCN(C(=O)CCCCCCCCCCNC(=O)[C@H](CCCCN)n3cc(C[C@@H](C)CC)nn3)CC2)n1	-15.6	
Cc1ccc(C(C)C)c(OCc2nn(CC(=O)c3ccc(OC(F)F)cc3)c3[n+]2CCCCC3)c1	-4.28	
O=C1CS/C(=C/C(=O)c2ccccc2)N1	-10.4	
CC(=O)C1=C(O)C(=O)N(c2nnn(C)n2)C1c1cccs1 (stereo unspecified)	-10.9	
O=C(Nc1nc(-c2ccco2)c(-c2ccco2)s1)c1ccc(F)cc1F		10 µM (active)
COc1ccc(CCN2C(=O)/C(=C\c3ccco3)SC2=S)cc1OC	-10.5	
O=C(Nc1ccc(N2CCCC2)cc1)C(c1ccccc1)c1ccccc1	-19.6	
